Bioassay records as filed in PubChem BioAssay.
Sampled rows, rich in hits. Any-hit rate of the full collection: about 19%.
TDP1 cell CPT = growth inhibition of DT40 Tdp1-/-;hTDP1 cells with camptothecin (screen for TDP1 inhibitors); chicken DT40 Tdp1-/-;hTDP1 cells + 20 nM CPT, ATP luminescence, 48 h; Potency, µM (highest dose often 46.2 µM), hits mostly inhibitors; 420,000 tested, 12% active; AID 686979; also: nearly all actives have a fitted effect of over 55% in size
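Chicken DT40 Tdp1-/- cells stably complemented with human TDP1 were seeded at 400 cells/well in medium containing 20 nM camptothecin, exposed to pin-transferred compounds, and grown at 37 °C for at least 48 hr. Viability was read as ATP luminescence.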
DT40 TDP1 no CPT = qHTS for Inhibitors of human tyrosyl-DNA phosphodiesterase 1 (TDP1): qHTS in cells in absence of CPT | 420,000 tested, 15% active | DT40 Tdp1-/- hTDP1 cells, no CPT, ATP luminescence, 48 h | Potency, µM (highest dose often 46.2 µM), hits mostly inhibitors; also: nearly all actives have a fitted effect of over 55% in size
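A cellular qHTS used chicken DT40 cells lacking endogenous Tdp1 but carrying stably transfected human TDP1. Compounds were applied without camptothecin, and cell growth kinetics were judged by ATP-dependent luminescence after ≥48 hr.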
HT1080 IDH1KD tx = kills HT-1080 cells with IDH1 knockdown; Potency, µM (series often up to 46.1 µM), usual class: cytotoxic; 360,000 tested, 2% active; HT-1080 IDH1 knockdown viability, ATP luminescence, 48 h
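After a 2 h attachment period, IDH1KD HT-1080 cells took pin-transferred compound for 48 h at 37 °C; ATP-based luminescence after 10 min room-temperature reagent incubation reported viability.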
IL1B secr inh = inhibitors of inflammasome signaling (IL-1 beta secretion). THP-1 LPS/ATP IL-1B secretion, AlphaLISA, 16 h; hits give low values. activity change, % at 57.5 µM. 360,000 tested, 4.7% active. AID 743279; in the data active = activity change below about -50%; inconclusive = mostly about -30% to -49%
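Secreted IL-1B measured by AlphaLISA bead assay after 16 h compound exposure of THP-1 cells; compounds (final up to 57.5 uM) added 1 h before LPS (250 ng/mL) and ATP (1.25 mM) stimulation; lower signal means less secretion.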
ELG1 DNA repair = inhibitors of ELG1-dependent DNA repair in HEK293T cells; 330,000 tested, 2.3% active; HEK293T ELG1-luciferase reporter, luminescence, 16 h; DNA damage induced by 5-fluorouridine; Potency, µM (top dose mostly 46.1 µM), hits mostly inhibitors; also: nearly all actives have a fitted effect of over 55% in size
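HEK293T cells expressing luciferase-tagged ELG1 (2,000/well) received 5-Fluorouridine plus compound or DMSO for 16 hr at 37 °C. Luciferase was read by ONE-Glo luminescence after 30 min at room temperature.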
HT1080-NT tox = kills 2HG-producing HT-1080-NT fibrosarcoma cells | HT-1080-NT fibrosarcoma viability, CellTiter-Glo ATP luminescence, 48 h | Potency, µM (titrated, usually from 46.1 µM), most hits filed as cytotoxic | 360,000 tested, 1.6% active;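 also: NT is the 2HG producing partner of a matched IDH1 knockdown line; nearly all actives have a fitted effect of over 55% in size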
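Compounds were tested in concentration-response format on HT-1080-NT cells for 48 hours at 37 degrees C. Cell viability came from CellTiter-Glo luminescence; curves were classified by r2, response magnitude and activity.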
Numbers stand for hits; i = inactive; ? = inconclusive; nt = no result given; [ ] = remark or other dose. Unless noted, calls follow the shape of the dose curve; as a rule, active = well fitted curve in the direction sought with a large enough effect; inconclusive = small, poorly fitted or top-dose-only effect, or another doubt; inactive = no such curve, though single readings can be large; an effect the other way counts as inactive or inconclusive.

SMILES	TDP1 cell CPT	DT40 TDP1 no CPT	HT1080 IDH1KD tx	IL1B secr inh	ELG1 DNA repair	HT1080-NT tox
O=C(O)CCC(=O)Nc1cccc(-c2csc(-c3ccccc3)n2)c1	i	?	i	i	i	i
CCCCCn1cc2c(c1-c1ccc(Cl)cc1)c(=O)n(C)c(=O)n2C	16µM	16µM	nt	nt	nt	nt
Nc1c(Br)cc(/C=C/c2ccnc3ccccc23)cc1Br	?	10µM	nt	nt	nt	nt
CCCSCCCNC(=O)c1cc2n(n1)CCCN(Cc1ccc(C)cc1)C2=O	18µM	?	nt	nt	nt	nt
O=C(COc1ccccc1Cl)Nc1ccc(OCc2cc(=O)n3ccsc3n2)cc1	i	i	nt	nt	nt	nt
O=C(c1cc2ccccc2o1)N1CCN=C1SCc1cccnc1	i	i	i	-58	i	i
COc1ccccc1C(CNc1nc(C(F)(F)F)nc2ccccc12)N(C)C (centres undefined)	?	21µM	i	i	i	i
Cc1ccc([C@H]2C[C@H](O)[C@@H](n3cc(COC(=O)c4ccccc4)nn3)CN2C(=O)c2cccs2)cc1	?	?	i	i	nt	i
Cc1ccccc1Sc1ncnc2onc(C)c12	23µM	23µM	i[9.24 µM]	-52	i	i
O=C1NC[C@@H](CCCCN2C[C@H](Cc3ccc(O)cc3)N(CCC3CCCCC3)C(=O)C2=O)N(Cc2ccccc2)C1=O	i	i	i	i	nt	?
Cc1ccc2sc(N(CCCN(C)C)C(=O)CN3C(=O)c4ccccc4C3=O)nc2c1C	21µM	21µM	?	?	?	16µM
O=C(N/N=C/c1cccs1)C1CC(=O)N(c2ccccc2)C1 (centres undefined)	i	i	i	i	i	i
CC(=O)CSc1nc2cc3c(cc2cc1C#N)OCCO3	14.6µM	?	i	i	?	i
CCOC(=O)C1(Cc2cccc(Cl)c2)CCCN(C(=O)c2c(CC)noc2C)C1 (centres undefined)	?	12µM	i	i	?	i
COc1ccc(OCC2c3cc(OC)c(OC)cc3CCN2C(=O)c2c(F)cccc2F)cc1 (centres undefined)	i	?	nt	nt	nt	nt
COc1ccccc1N(Cc1ccccc1)S(=O)(=O)c1cccc(C(=O)Nc2cccc(C)n2)c1	?	?	i	i	?	i
COc1cccc(NS(=O)(=O)c2ccc3[nH]cc(C(=O)NCCC(C)C)c(=O)c3c2)c1	10.3µM	14.6µM	?	i	18.4µM	11.6µM
CCCc1nnc(NC(=O)CCS(=O)(=O)c2ccccc2)s1	2.31µM	5.17µM	i	-58.3	i	i
COc1ccc(N(CC(=O)N2CCN(c3cccc(C)c3)C(C)C2)S(=O)(=O)c2c(C)n[nH]c2C)cc1 (centres undefined)	?	?	i	-61	?	i
Cn1ccnc1SCC(=O)Nc1cccc(C(F)(F)F)c1	i	i	i	i	?	i
COC(=O)CCNC(=O)Cn1cnc2sc3c(c2c1=O)CCCC3	i	i	i	i	i	i
CCc1ccc(NC(=O)CSc2nc(-c3cccc(OC)c3)nc3c2Cc2c(CO)cnc(C)c2O3)cc1	6.5µM	7.3µM	nt	nt	nt	nt
Cc1cccc(Cn2nc(C)n3c(cc4cc(C)ccc43)c2=O)c1	i	i	nt	nt	nt	nt
Cc1nn(-c2ccccn2)c2c1C(c1ccccc1Cl)C1=C(N2)c2ccccc2C1=O (centres undefined)	6.5µM	4.6µM	i	i	21µM	i
O=C(CN(Cc1ccco1)C(=O)c1cccc(F)c1)Nc1ccccc1C(F)(F)F	i	i	i	i	i	i
SMILES	TDP1 cell CPT	DT40 TDP1 no CPT	HT1080 IDH1KD tx	IL1B secr inh	ELG1 DNA repair	HT1080-NT tox
Cc1cc(C(=O)Nc2cccc(C)c2C)c2c(C)nn(-c3cccc(F)c3)c2n1	i	i	nt	nt	nt	nt
O=[N+]([O-])c1ccc(/C=C/c2ccncc2)cc1	?	13µM	i	?	?	i
COC(=O)CC1Oc2ccccc2-n2cc(-c3ccc(Cl)cc3)nc21 (centres undefined)	7.3µM	1.8µM	nt	nt	nt	nt
COc1ccc2cc(C(c3nnnn3CCc3ccccc3)N3CCCC(C)C3)c(=O)[nH]c2c1 (centres undefined)	?	?	i	-85	i	i
CCOC(=O)c1ccc(S(=O)(=O)N2CCN(Cc3cc4c(cc3O)OCO4)CC2)cc1	?	i	i	i	i	i
COC(=O)[C@@]12CCCN1[C@H](c1ccc(-c3ccccc3)c(OC)c1)[C@H]1C(=O)N(C)C(=O)[C@H]12	?	i	i	i	i	i
CSCCC(NC(=O)COc1ccccc1)C(=O)N(C)Cc1c(F)cccc1Cl (centres undefined)	21µM	12µM	i	i	nt	i
Cc1cc(=O)c2c([nH]1)c(C)cc1[nH]c(C)c(C)c12	?	?	i	i	i	i
Cc1ccc(SCC(=O)Nc2nnc(-c3ccco3)o2)cc1	i	29µM	i	i	i	i
CC(C)c1cnc2c(c1SCC(=O)NCc1ccccc1Cl)c(=O)n(C)c(=O)n2C	i	i	nt	nt	nt	nt
COc1cc(C(=O)NNC(=O)c2ccc(F)cc2)ccc1OCC(=O)N1CCOCC1	i	i	i	i	?	i
O=C(c1ccco1)N1CCC[C@@]2(CCN(c3ccccn3)C2)C1	i	?	nt	nt	nt	nt
O=C(COc1cccc(NC(=O)c2ccccc2)c1)c1ccccc1	16µM	?	i	i	i	i
COc1cc(N)c(C(=O)c2nccc3cc(OC)c(OC)cc23)cc1OC	i	i	i	i	i	i
CC(C)C(NC(=O)C(Cc1ccc(O)cc1)NC(=O)C(NC(=O)C(F)(F)F)C(C)C)C(=O)O (centres undefined)	i	i	nt	nt	nt	nt
Cc1cccc(Oc2nc3c(C)cccn3c(=O)c2/C=C(\C#N)c2nc3ccccc3[nH]2)c1	i	i	nt	nt	nt	nt
Cc1ccc(S(=O)(=O)CCC(=O)Nc2nnc(-c3ccco3)o2)cc1	?	?	i	i	i	i
C1=CC2=NC34CCCCC3CC3=C(CCCC3)N4C2=CC1=NC1CCCCC1 (centres undefined)	5.2µM	5.2µM	?	-98	nt	i
CCN(CCCNC(=O)c1nn(-c2ccc(OC)cc2)c(=O)c2c1c1ccccc1n2C)c1cccc(C)c1	i	?	nt	nt	nt	nt
Clc1ccc(/C=C/c2nc3ccccc3[nH]2)c(Cl)c1	13µM	18µM	?	?	?	15µM
CC(=O)Cc1cc(O)c2ccccc2c1OC(=O)c1ccccc1	?	15µM	?	i	i	?
Cc1onc(-c2ccccc2)c1C(=O)N(C)CC(=O)Nc1ccc(F)c(F)c1F	?	?	i	i	i	i
Cc1ccc(NC(=O)c2cccs2)cc1	?	i	i	i	?	i
N#CC1C(=O)NC(=O)C(C#N)C12CCCc1sccc12 (centres undefined)	i	i	i	i	nt	i
